Measurements: the supplement of paper PMC10849652
The full data set covers some 8,800 targets. This sample favours those with a hit. About 0.5% of all pairs of compound and target were hits.

Tests used:
Assay in all cases: log2 fold change, soluble protein after heating vs DMSO (PISA); higher = thermal stabilisation; K562 lysate, 10 uM; active = over 0.2 and 3.5 SD of the protein, either way, in both replicates (recomputed)
erlotinib = compound: C#Cc1cccc(Nc2ncnc3cc(OCCOC)c(OCCOC)cc23)c1 [erlotinib]
Outline: (§1)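 Dounce homogenisation of K562 pellets in PBS pH 7.4 with 1 mM MgCl2 produced a crude extract, used at 1 mg/mL protein. Exposure to 10 μM compound lasted 30 min, and aliquots were then heated for 3 min across 48°C-58°C, pooled and brought to 0.5% NP-40 at 4°C. The supernatant after 21,000xg for 90 min was quantified by TMTpro 16plex LC-MS/MS with channel sums equalised. Duplicate values are given as log-two fold change in thermal stability relative to solvent controls.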

[1] = compound: C/C(=N\NC(=O)C1=CC(=CC=C1)S(=O)(=O)N2CCOCC2)/C3=C(C=CC(=C3)Cl)O
Outline: as §1

[2] = compound: C1=CC(=CC=C1C2=NC3=C(N2)C=C(C=C3)C(=O)N)OC4=CC=C(C=C4)Cl
Outline: as §1

[3] = compound: C1=CC2=C(C=CC(=C2)/C=C\3/C(=O)NC(=NCC4=CC=CS4)S3)N=C1
Outline: as §1

[4] = compound: C1=CC2=NC=CN=C2C=C1/C=C/3\C(=O)NC(=O)S3
Outline: as §1

[5] = compound: C1=CC=C(C=C1)C2=NC(=C(N2)C3=CC=NC=C3)C4=CC(=C(C=C4)Cl)O
Outline: as §1

[6] = compound: C1=CC=C2C(=C1)C3=NNC4=CC=CC(=C43)C2=O
Outline: as §1

[7] = compound: C1CCN(C1)C(=O)NC2=CC=CC(=C2)NC3=NC=C(C(=N3)NCCC4=CN=CN4)Br
Outline: as §1

[8] = compound: C1CN(CCC1(CC2=CC=C(C=C2)Cl)N)C3=NC=NC4=C3C=CN4
Outline: as §1

IRAK-1-4 Inhibitor I = compound: C1COCCN1CCN2C3=CC=CC=C3N=C2NC(=O)C4=CC(=CC=C4)[N+](=O)[O-] [IRAK-1-4 Inhibitor I]
Outline: as §1

ibrutinib = compound: C=CC(=O)N1CCC[C@@H](n2nc(-c3ccc(Oc4ccccc4)cc3)c3c(N)ncnc32)C1 [ibrutinib]
Outline: as §1

[9] = compound: CC(=O)c1cnc2ccc(-c3cc(Cl)c(O)c(Cl)c3)nc2c1N[C@H]1CC[C@H](CN(C)C)CC1
Outline: as §1

ralimetinib = compound: CC(C)(C)Cn1c(N)nc2ccc(-c3[nH]c(C(C)(C)C)nc3-c3ccc(F)cc3)nc21 [ralimetinib]
Outline: as §1

[10] = compound: CC(C)(O)CC(=O)NCCn1ccc2ncnc(Nc3ccc(Oc4cccc(C(F)(F)F)c4)c(Cl)c3)c21
Outline: as §1

[11] = compound: CC(C)C1=C2N=C(C=C(N2N=C1)NCC3=CC=CC=C3)NCCCCCCN
Outline: as §1

[12] = compound: CC1=C(C(CC(=O)N1)C2=CC=C(C=C2)C(F)(F)F)C(=O)NC3=C(C=C4C(=C3)C=NN4)F
Outline: as §1

[13] = compound: CC1=C(C2=C(C=C1)C(=O)C3=CC=CC=C3N2CCCN)C
Outline: as §1

[14] = compound: CC1=C(C=C(C=C1)NC(=O)C2=CC(=CC=C2)C(C)(C)C#N)NC3=CC4=C(C=C3)N=CN(C4=O)C
Outline: as §1

[15] = compound: CC1=C(C=C(C=C1)NC(=O)C2=CC(=CC=C2)N(C)C)NC(=O)C3=CC=C(C=C3)O
Outline: as §1

[16] = compound: CC1=CC=C(C=C1)SC2=C3C=C(SC3=CN=C2)C(=O)N
Outline: as §1

Measured: log2 fold change

AFF1 isoform 2 (UniProt P51825)
Chain of UniProt P51825 (P51825 whole entry, looked up): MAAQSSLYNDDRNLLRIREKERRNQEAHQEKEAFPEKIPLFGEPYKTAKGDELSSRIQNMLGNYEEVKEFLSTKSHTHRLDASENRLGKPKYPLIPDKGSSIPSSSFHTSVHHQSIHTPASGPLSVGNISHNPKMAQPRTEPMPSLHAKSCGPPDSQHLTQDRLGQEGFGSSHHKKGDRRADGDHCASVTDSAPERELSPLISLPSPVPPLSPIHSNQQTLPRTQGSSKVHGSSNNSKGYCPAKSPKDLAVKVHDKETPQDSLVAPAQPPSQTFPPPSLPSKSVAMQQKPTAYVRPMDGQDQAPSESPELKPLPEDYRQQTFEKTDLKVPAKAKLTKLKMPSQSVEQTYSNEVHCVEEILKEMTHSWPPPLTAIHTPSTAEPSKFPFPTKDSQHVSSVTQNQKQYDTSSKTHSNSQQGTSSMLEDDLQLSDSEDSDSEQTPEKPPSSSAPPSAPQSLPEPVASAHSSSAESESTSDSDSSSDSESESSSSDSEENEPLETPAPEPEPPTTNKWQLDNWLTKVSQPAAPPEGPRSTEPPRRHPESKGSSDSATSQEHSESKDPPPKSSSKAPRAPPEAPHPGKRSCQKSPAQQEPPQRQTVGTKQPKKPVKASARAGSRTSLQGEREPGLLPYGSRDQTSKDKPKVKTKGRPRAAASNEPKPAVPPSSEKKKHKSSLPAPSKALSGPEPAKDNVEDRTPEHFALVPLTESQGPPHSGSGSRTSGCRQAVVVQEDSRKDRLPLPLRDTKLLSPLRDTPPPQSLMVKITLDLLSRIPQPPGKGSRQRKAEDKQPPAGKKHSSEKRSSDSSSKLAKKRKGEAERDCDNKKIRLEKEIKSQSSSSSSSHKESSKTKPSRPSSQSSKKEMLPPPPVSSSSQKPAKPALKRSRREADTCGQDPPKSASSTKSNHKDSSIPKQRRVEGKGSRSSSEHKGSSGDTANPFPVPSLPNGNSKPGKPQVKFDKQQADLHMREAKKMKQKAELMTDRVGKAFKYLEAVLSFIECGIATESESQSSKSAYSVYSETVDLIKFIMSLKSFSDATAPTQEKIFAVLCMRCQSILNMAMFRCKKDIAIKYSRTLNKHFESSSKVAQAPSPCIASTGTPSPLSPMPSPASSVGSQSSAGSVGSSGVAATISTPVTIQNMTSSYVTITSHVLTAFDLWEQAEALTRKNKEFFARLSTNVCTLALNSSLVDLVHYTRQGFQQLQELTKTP
inactive: erlotinib -0.001 | [1] -0.085 | [2] 0.027 | [3] 0.071 | [4] -0.068 | [5] -0.007 | [6] -0.041 | [7] -0.002 | [8] 0.005 | IRAK-1-4 Inhibitor I 0.021 | ibrutinib 0.136 | [9] -0.028 | ralimetinib 0.078 | [10] -0.02 | [11] -0.001 | [12] 0.037 | [13] -0.047 | [14] 0.023 | [15] 0.02 | [16] -0.002

ARHGEF1 (UniProt M0QZR4)
inactive: erlotinib 0.018 | [1] 0.024 | [2] -0.023 | [3] 0.002 | [4] 0.027 | [5] 0.001 | [6] -0.041 | [7] -0.004 | [8] -0.022 | IRAK-1-4 Inhibitor I -0.031 | ibrutinib -0.009 | [9] -0.001 | ralimetinib 0.009 | [10] -0.008 | [11] 0.019 | [12] -0.015 | [13] 0.007 | [14] 0.002 | [15] 0.015 | [16] 0.005

ALKBH4 (UniProt Q9NXW9)
Chain of UniProt Q9NXW9 (Q9NXW9 whole entry, looked up): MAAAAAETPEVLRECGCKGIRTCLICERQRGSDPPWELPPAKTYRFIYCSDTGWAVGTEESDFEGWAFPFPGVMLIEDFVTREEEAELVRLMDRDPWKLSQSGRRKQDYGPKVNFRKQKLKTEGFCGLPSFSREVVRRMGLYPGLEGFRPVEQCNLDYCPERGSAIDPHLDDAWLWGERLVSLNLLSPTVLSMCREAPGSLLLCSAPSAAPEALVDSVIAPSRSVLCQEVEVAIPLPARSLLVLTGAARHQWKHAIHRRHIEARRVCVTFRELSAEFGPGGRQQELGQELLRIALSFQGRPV
inactive: erlotinib 0.014 | [1] -0.073 | [2] 0.026 | [3] -0.011 | [4] 0.017 | [5] -0.052 | [6] -0.069 | [7] 0 | [8] 0.019 | IRAK-1-4 Inhibitor I 0.003 | ibrutinib 0.076 | [9] 0.056 | ralimetinib 0.032 | [10] 0.003 | [11] -0.031 | [12] 0.031 | [13] -0.036 | [14] 0.004 | [15] -0.006 | [16] 0.002

ANP32A (UniProt P39687)
Chain of UniProt P39687 (P39687 whole entry, looked up): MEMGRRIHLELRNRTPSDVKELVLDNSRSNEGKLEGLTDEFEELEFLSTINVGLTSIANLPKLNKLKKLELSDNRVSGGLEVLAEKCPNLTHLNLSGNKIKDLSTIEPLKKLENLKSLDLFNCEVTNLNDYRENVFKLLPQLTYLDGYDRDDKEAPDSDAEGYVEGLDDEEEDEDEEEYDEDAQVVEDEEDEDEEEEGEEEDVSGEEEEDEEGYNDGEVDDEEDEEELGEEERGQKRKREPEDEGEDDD
inactive: erlotinib -0.147 | [1] 0.075 | [2] -0.199 | [3] -0.012 | [4] 0.012 | [5] 0.006 | [6] 0.018 | [7] 0.026 | [8] -0.008 | IRAK-1-4 Inhibitor I 0.013 | ibrutinib 0.003 | [9] -0.003 | ralimetinib 0.002 | [10] 0.188 | [11] -0.041 | [12] -0.029 | [13] 0.079 | [14] -0.025 | [15] -0.046 | [16] -0.018

AGPAT1 (UniProt Q99943)
Chain of UniProt Q99943 (Q99943 whole entry, looked up): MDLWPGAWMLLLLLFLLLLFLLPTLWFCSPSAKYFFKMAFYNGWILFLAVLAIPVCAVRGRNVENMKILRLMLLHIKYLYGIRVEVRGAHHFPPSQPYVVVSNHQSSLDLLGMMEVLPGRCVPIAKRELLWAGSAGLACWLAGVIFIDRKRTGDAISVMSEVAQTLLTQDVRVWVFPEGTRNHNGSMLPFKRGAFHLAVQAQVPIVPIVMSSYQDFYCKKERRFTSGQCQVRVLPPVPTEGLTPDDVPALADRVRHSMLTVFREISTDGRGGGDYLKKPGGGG
inactive: erlotinib 0.012 | [1] 0.027 | [2] -0.145 | [3] 0.05 | [4] 0.028 | [5] -0.023 | [6] -0.01 | [7] -0.019 | [8] 0.01 | IRAK-1-4 Inhibitor I 0.036 | ibrutinib -0.121 | [9] -0.05 | ralimetinib 0.027 | [10] -0.051 | [11] -0.026 | [12] 0.06 | [13] 0.012 | [14] 0.02 | [15] 0.043 | [16] 0.042

AIP (UniProt O00170)
Chain of UniProt O00170 (O00170 whole entry, looked up): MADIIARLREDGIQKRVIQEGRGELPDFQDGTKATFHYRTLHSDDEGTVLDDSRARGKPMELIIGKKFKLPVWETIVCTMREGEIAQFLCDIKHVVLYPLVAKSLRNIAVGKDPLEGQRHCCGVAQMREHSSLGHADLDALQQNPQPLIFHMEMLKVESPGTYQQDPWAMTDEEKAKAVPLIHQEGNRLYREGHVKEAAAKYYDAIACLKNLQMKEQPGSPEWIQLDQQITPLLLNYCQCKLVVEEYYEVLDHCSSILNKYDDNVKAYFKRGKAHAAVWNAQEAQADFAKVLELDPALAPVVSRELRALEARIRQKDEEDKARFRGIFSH
inactive: erlotinib -0.006 | [1] -0.032 | [2] -0.015 | [3] -0.004 | [4] -0.012 | [5] 0.018 | [6] 0.026 | [7] -0.002 | [8] 0.016 | IRAK-1-4 Inhibitor I -0.012 | ibrutinib 0.019 | [9] -0.004 | ralimetinib -0.022 | [10] -0.003 | [11] -0.012 | [12] -0.011 | [13] -0.017 | [14] 0.011 | [15] 0 | [16] -0.023

ALDH6A1 (UniProt Q02252)
Chain of UniProt Q02252 (Q02252 whole entry, looked up): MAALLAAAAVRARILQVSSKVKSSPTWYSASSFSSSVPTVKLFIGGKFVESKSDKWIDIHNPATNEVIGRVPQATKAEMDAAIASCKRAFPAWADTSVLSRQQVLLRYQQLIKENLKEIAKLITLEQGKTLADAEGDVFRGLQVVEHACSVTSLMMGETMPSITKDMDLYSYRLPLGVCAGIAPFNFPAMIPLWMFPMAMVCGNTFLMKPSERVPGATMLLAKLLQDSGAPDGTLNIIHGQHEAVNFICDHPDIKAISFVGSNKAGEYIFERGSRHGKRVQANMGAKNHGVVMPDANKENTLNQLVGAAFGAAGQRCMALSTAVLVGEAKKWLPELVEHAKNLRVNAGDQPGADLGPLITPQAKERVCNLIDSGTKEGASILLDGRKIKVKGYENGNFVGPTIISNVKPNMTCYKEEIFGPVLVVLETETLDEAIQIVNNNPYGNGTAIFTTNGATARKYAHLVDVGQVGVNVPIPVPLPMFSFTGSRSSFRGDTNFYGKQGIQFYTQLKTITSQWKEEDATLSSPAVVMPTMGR
inactive: erlotinib -0.03 | [1] 0.064 | [2] -0.04 | [3] -0.068 | [4] -0.179 | [5] 0.043 | [6] -0.031 | [7] -0.022 | [8] 0.015 | IRAK-1-4 Inhibitor I 0.024 | ibrutinib 0.128 | [9] -0.006 | ralimetinib -0.064 | [10] -0.043 | [11] 0.008 | [12] -0.088 | [13] -0.191 | [14] 0.025 | [15] -0.066 | [16] -0.02

ARHGAP6 (UniProt O43182)
Chain of UniProt O43182 (O43182 whole entry, looked up): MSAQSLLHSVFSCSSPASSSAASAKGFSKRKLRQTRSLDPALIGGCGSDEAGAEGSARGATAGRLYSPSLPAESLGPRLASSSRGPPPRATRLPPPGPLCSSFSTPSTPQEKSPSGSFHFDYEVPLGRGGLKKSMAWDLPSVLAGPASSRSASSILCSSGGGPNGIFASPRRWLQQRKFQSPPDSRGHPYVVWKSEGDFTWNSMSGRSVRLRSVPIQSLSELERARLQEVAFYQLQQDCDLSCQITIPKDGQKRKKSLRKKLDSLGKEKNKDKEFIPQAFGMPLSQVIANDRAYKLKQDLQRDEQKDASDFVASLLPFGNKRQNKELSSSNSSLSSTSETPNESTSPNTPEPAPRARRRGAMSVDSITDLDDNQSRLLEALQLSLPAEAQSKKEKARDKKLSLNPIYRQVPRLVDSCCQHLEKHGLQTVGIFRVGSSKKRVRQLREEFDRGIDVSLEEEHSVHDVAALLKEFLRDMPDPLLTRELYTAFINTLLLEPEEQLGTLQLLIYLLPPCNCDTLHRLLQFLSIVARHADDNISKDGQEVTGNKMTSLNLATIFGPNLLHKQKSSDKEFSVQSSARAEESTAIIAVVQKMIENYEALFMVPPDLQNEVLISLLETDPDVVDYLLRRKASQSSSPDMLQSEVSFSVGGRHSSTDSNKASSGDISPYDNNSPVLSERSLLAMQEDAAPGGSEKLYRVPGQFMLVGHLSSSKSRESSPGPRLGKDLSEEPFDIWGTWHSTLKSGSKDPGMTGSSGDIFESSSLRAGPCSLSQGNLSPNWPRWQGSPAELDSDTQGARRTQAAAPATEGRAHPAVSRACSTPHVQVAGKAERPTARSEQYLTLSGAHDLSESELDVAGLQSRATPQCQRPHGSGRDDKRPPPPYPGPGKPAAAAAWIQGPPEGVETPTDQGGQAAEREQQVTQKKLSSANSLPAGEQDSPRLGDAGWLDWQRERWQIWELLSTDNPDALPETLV
inactive: erlotinib 0.013 | [1] -0.145 | [2] -0.04 | [3] 0.061 | [4] 0.07 | [5] 0.041 | [6] -0.005 | [7] -0.016 | [8] 0.037 | IRAK-1-4 Inhibitor I 0.015 | ibrutinib 0.081 | [9] -0.008 | ralimetinib -0.018 | [10] -0.038 | [11] -0.017 | [12] 0.101 | [13] -0.007 | [14] 0.002 | [15] 0.01 | [16] -0.018
